How the values were obtained:
[1] = molecular target: T1, Serine/threonine-protein kinase TBK1 (Homo sapiens) (UniProt Q9UHD2); conditions: at 10 µM
T1 sequence (whole entry): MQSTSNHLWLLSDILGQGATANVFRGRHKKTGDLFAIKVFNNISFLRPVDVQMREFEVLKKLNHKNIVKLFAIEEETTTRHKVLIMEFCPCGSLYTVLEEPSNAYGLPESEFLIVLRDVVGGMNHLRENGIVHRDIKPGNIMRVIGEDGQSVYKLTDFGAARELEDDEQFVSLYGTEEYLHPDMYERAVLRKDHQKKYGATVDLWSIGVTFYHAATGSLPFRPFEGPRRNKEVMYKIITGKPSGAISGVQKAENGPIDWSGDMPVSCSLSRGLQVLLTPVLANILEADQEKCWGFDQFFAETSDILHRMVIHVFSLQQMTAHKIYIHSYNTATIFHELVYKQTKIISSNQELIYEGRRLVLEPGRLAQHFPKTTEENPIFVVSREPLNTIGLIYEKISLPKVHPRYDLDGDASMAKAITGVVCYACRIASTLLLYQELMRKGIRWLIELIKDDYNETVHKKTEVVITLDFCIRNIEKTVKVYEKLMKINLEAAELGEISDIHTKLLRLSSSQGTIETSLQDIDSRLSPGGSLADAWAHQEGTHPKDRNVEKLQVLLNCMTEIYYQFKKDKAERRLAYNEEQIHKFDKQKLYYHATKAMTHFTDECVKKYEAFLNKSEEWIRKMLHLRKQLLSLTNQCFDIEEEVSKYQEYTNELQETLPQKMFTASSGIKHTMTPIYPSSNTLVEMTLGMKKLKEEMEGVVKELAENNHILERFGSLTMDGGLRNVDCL

[2] = molecular target: T2, TGF-beta receptor type-1 (Homo sapiens) (UniProt P36897); conditions: at 1 µM
T2 sequence (whole entry): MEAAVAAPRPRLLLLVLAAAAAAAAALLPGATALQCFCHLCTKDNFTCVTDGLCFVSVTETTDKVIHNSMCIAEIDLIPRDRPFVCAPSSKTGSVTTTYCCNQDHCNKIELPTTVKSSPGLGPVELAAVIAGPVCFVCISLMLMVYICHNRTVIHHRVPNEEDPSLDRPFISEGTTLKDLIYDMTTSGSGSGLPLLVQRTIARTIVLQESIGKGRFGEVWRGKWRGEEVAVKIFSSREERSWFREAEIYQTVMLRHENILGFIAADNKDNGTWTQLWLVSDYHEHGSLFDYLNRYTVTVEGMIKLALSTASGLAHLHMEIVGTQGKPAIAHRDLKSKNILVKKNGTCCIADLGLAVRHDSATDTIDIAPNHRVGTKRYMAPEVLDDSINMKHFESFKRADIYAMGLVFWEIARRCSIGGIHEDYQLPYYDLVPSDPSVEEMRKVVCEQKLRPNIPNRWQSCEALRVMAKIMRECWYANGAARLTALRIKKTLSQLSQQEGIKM

[3] = molecular target: T2, TGF-beta receptor type-1 (Homo sapiens); conditions: at 10 µM
[4] = molecular target: Insulin-like growth factor 1 receptor (Homo sapiens) (UniProt P08069); conditions: at 1 µM
Sequence of Insulin-like growth factor 1 receptor (Homo sapiens) (P08069 31-736 limits assumed): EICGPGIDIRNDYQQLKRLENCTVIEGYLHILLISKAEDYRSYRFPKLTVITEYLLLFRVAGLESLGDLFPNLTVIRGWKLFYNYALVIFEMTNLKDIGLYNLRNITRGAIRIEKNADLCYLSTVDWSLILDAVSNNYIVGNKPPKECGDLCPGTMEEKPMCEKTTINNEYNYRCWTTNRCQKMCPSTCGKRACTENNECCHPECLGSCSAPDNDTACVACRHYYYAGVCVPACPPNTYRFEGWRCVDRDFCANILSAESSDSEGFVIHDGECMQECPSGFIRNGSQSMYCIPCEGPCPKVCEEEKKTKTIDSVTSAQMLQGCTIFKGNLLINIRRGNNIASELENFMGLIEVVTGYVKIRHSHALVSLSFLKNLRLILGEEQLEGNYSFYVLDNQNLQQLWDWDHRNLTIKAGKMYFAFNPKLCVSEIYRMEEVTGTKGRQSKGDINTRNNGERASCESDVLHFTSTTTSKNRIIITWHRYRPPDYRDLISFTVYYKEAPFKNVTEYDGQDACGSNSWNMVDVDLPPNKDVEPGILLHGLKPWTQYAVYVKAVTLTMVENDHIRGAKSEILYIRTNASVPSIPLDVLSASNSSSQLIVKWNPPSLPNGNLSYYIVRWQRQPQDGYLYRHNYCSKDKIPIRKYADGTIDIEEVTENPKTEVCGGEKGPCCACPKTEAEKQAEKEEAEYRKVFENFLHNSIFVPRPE
Sequence of Insulin-like growth factor 1 receptor (Homo sapiens) (P08069 741-1367 limits assumed): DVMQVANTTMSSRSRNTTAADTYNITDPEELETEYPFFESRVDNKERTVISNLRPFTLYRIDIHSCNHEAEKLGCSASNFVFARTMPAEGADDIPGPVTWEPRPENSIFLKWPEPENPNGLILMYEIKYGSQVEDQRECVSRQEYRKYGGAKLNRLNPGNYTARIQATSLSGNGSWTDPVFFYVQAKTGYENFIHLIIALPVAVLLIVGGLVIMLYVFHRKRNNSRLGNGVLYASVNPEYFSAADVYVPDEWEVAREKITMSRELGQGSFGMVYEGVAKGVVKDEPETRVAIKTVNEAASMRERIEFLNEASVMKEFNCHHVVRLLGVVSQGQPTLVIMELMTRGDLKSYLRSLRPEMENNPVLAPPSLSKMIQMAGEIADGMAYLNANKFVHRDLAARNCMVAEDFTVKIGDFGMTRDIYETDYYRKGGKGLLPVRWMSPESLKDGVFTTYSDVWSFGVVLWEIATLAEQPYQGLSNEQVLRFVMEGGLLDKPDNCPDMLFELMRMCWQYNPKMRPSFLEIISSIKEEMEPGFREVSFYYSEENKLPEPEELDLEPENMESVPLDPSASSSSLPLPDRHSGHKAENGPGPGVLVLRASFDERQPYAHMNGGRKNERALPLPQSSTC

[5] = molecular target: Insulin-like growth factor 1 receptor (Homo sapiens) (UniProt P08069); conditions: at 10 µM
[6] = molecular target: T3, Inhibitor of nuclear factor kappa-B kinase subunit alpha (Homo sapiens) (UniProt O15111); conditions: at 1 µM
T3 sequence (whole entry): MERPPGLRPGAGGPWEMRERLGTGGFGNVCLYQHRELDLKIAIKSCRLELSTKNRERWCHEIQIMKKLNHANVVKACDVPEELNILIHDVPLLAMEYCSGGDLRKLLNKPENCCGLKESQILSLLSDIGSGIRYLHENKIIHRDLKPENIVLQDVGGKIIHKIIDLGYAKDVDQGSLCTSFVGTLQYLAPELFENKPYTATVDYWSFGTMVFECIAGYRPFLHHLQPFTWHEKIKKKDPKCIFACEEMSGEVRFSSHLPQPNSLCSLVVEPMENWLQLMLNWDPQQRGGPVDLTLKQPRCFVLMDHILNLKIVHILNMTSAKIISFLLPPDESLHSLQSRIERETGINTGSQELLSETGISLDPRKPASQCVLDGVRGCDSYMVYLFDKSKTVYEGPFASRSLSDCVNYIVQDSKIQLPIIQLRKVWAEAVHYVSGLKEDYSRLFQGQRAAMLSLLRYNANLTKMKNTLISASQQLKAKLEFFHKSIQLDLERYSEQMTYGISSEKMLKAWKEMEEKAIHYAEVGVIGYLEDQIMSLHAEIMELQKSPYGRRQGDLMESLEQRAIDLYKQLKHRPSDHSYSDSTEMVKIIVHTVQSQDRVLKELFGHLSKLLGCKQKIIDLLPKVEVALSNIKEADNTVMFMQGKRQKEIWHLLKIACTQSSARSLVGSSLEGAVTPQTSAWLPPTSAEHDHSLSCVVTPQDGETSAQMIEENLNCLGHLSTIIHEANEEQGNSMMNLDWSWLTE

[7] = molecular target: T3, Inhibitor of nuclear factor kappa-B kinase subunit alpha (Homo sapiens); conditions: at 10 µM
[8] = molecular target: T4, Inhibitor of nuclear factor kappa-B kinase subunit beta (Homo sapiens) (UniProt O14920); conditions: at 1 µM
T4 sequence (whole entry): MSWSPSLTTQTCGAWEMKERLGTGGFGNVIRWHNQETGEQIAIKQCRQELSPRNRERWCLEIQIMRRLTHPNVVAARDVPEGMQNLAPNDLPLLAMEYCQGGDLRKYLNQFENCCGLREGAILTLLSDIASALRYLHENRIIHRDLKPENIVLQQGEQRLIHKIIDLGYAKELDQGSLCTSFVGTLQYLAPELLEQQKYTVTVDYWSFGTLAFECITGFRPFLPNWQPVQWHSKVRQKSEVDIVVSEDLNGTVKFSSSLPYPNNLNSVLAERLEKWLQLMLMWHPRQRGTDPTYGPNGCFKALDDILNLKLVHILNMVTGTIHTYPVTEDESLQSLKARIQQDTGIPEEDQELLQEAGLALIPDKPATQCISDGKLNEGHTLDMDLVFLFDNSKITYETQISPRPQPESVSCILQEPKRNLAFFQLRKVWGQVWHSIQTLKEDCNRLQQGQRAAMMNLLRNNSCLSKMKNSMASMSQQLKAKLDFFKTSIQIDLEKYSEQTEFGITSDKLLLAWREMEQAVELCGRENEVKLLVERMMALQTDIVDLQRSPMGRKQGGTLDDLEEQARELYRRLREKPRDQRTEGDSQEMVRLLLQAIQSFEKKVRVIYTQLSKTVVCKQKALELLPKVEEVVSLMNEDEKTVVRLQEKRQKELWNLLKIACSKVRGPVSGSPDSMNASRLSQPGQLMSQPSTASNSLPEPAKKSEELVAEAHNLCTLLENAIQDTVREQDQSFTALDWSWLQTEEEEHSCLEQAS

[9] = molecular target: T4, Inhibitor of nuclear factor kappa-B kinase subunit beta (Homo sapiens); conditions: at 10 µM
[10] = molecular target: Insulin receptor (Homo sapiens) (UniProt P06213); conditions: at 1 µM
Sequence of Insulin receptor (Homo sapiens) (P06213 28-758 limits assumed): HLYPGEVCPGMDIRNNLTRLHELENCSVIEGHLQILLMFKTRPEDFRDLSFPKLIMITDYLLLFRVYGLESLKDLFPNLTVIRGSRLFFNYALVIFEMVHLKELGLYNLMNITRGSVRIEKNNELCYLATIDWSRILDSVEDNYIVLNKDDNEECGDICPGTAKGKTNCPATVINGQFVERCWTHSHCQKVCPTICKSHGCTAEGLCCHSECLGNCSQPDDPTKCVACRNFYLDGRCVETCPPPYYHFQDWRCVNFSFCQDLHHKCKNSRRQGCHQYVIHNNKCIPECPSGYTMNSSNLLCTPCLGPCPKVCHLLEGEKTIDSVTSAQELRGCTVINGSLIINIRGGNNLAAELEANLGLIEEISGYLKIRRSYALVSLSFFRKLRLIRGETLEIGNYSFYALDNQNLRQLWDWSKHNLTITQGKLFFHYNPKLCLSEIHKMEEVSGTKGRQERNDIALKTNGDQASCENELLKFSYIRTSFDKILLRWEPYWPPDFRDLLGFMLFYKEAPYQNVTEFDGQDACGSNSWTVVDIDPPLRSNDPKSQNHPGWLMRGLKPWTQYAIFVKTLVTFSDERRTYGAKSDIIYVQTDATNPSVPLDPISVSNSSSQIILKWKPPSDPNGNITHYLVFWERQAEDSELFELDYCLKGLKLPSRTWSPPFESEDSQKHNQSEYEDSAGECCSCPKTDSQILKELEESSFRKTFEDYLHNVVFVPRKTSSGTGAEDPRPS
Sequence of Insulin receptor (Homo sapiens) (P06213 763-1382 limits assumed): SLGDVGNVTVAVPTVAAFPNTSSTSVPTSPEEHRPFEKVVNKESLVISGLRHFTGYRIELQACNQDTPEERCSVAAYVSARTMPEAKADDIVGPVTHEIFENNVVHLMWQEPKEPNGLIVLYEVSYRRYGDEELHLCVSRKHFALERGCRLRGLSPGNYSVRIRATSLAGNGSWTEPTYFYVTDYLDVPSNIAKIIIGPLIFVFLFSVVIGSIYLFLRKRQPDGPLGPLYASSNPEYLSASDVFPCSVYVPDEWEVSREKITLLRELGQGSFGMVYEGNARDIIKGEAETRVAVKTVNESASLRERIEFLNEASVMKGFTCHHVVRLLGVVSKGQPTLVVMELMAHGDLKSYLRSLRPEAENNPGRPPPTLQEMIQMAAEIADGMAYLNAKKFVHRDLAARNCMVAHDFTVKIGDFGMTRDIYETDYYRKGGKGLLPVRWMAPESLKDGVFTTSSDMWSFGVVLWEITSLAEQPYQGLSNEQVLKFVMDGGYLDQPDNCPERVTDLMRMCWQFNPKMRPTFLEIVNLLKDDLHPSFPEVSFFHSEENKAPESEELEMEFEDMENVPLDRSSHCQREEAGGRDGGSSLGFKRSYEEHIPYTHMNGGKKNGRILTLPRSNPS

[11] = molecular target: Insulin receptor (Homo sapiens) (UniProt P06213); conditions: at 10 µM
[12] = molecular target: Insulin receptor (Homo sapiens) (UniProt P06213); conditions: at 1 µM; remark: listed apart in the source
[13] = molecular target: Insulin receptor (Homo sapiens) (UniProt P06213); conditions: at 10 µM; remark: listed apart in the source
[14] = molecular target: Interleukin-1 receptor-associated kinase 1 (Homo sapiens) (UniProt P51617); conditions: at 1 µM
Sequence of Interleukin-1 receptor-associated kinase 1 (Homo sapiens) (P51617 whole entry, looked up): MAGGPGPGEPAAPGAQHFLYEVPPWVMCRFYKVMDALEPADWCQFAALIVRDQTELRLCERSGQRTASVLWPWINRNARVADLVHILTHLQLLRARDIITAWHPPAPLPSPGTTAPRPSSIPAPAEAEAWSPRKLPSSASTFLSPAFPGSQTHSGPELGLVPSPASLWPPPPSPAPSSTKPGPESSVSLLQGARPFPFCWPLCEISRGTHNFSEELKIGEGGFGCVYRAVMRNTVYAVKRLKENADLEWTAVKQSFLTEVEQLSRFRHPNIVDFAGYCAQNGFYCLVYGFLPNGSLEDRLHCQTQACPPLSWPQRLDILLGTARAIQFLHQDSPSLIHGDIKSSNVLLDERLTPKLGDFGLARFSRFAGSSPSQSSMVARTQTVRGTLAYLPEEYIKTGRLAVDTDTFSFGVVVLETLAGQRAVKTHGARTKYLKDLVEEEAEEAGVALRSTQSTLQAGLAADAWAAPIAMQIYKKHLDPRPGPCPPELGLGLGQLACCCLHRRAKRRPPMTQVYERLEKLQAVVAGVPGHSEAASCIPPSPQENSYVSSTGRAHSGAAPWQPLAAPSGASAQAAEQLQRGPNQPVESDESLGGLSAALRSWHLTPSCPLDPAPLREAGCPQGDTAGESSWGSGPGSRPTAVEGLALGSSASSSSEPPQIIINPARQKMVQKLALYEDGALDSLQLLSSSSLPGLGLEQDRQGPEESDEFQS

[15] = molecular target: Interleukin-1 receptor-associated kinase 1 (Homo sapiens) (UniProt P51617); conditions: at 10 µM
[16] = molecular target: T5, Interleukin-1 receptor-associated kinase 4 (Homo sapiens) (UniProt Q9NWZ3); conditions: at 1 µM
T5 sequence (whole entry): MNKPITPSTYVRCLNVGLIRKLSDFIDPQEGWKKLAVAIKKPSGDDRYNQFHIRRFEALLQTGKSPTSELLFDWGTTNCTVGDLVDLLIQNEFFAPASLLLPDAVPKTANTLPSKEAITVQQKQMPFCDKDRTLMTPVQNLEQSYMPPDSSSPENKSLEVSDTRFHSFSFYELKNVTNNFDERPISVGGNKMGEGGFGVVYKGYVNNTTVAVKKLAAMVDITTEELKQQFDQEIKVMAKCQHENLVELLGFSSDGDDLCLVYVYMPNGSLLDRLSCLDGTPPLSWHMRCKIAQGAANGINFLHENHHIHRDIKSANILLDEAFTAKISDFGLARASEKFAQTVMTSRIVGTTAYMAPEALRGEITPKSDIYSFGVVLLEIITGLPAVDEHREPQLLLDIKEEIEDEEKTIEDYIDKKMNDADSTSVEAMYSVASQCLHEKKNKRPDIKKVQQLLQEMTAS

[17] = molecular target: T5, Interleukin-1 receptor-associated kinase 4 (Homo sapiens); conditions: at 10 µM
[18] = molecular target: Insulin receptor-related protein (Homo sapiens) (UniProt P14616); conditions: at 1 µM
Sequence of Insulin receptor-related protein (Homo sapiens) (P14616 27-742 limits assumed): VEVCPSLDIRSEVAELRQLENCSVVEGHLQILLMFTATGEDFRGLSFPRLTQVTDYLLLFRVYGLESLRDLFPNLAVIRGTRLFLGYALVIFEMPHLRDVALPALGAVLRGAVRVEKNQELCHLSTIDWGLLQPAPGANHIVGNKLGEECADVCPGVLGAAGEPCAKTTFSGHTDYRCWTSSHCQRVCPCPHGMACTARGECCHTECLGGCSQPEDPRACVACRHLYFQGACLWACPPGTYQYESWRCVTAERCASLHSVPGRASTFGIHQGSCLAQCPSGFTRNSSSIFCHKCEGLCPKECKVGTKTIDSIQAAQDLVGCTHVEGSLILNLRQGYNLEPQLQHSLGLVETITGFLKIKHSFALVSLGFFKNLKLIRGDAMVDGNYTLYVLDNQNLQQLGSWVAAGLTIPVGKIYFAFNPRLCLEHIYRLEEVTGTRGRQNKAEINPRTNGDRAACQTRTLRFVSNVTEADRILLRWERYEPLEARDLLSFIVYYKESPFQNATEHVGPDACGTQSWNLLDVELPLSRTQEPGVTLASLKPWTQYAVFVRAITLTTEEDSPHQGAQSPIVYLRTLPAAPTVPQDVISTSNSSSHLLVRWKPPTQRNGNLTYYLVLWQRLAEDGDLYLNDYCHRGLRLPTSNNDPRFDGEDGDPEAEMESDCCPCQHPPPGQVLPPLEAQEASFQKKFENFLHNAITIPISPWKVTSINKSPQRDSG
Sequence of Insulin receptor-related protein (Homo sapiens) (P14616 747-1297 limits assumed): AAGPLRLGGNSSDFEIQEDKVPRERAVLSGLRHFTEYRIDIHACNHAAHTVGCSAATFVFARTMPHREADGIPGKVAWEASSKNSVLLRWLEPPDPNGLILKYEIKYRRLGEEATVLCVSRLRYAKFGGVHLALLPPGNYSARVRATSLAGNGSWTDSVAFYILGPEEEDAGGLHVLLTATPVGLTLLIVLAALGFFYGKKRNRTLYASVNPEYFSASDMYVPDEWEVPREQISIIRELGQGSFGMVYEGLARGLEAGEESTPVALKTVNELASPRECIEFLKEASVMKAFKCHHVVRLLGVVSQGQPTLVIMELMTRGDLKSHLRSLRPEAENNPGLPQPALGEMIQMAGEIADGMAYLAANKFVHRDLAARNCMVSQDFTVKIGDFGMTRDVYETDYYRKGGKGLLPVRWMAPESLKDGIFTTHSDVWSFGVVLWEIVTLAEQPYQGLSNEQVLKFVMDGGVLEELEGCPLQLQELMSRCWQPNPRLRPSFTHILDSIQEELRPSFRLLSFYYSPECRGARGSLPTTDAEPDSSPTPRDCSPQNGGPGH

[19] = molecular target: Insulin receptor-related protein (Homo sapiens) (UniProt P14616); conditions: at 10 µM
[20] = molecular target: T6, Tyrosine-protein kinase ITK/TSK (Homo sapiens) (UniProt Q08881); conditions: at 1 µM
T6 sequence (whole entry): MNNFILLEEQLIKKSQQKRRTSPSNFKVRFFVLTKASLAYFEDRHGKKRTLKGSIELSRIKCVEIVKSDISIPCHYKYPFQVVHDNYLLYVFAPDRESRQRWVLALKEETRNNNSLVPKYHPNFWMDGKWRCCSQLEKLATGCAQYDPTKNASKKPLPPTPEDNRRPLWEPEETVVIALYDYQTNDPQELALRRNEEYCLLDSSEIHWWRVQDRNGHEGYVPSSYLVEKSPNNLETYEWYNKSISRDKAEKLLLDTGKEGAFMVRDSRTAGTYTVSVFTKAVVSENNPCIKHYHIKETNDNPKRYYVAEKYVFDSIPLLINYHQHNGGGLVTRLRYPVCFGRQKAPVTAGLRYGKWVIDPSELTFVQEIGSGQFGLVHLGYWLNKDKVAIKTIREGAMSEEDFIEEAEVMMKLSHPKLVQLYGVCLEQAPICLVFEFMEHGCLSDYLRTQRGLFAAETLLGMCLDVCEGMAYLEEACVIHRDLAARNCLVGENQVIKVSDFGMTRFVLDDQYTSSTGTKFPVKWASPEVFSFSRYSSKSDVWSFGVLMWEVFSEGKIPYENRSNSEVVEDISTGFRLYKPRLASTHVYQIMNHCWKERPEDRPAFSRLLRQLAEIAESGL

Structure (SMILES) | residual activity [1] [%] | residual activity [2] [%] | residual activity [3] [%] | residual activity [4] [%] | residual activity [5] [%] | residual activity [6] [%] | residual activity [7] [%] | residual activity [8] [%] | residual activity [9] [%] | residual activity [10] [%] | residual activity [11] [%] | residual activity [12] [%] | residual activity [13] [%] | residual activity [14] [%] | residual activity [15] [%] | residual activity [16] [%] | residual activity [17] [%] | residual activity [18] [%] | residual activity [19] [%] | residual activity [20] [%]
N#C/C(=C(\N)Sc1ccc(N)cc1)c1ccccc1C(F)(F)F | 16 | 101 | 95 | 103 | 102 | 101 | 121 | 106 | 109 | 113 | 102 | 102 | 92 | 91 | 112 | 83 | 81 | 105 | 101 | 100
O=c1c2ccccc2[nH]c(=S)n1CCN1CCC(=C(c2ccc(F)cc2)c2ccc(F)cc2)CC1 | 68 | 95 | 80 | 112 | 93 | 87 | 128 | 114 | 105 | 109 | 121 | 105 | 101 | 83 | 86 | 105 | 103 | 120 | 71 | 109
O=C1Nc2ccccc2/C1=C1/Nc2ccccc2/C1=N\OCCC(O)CO (stereo not given) | 1 | 77 | 64 | 10 | 10 | 82 | 46 | 104 | 66 | 17 | 4 | 10 | 4 | 31 | 23 | 16 | 0 | 2 | 2 | 24
O=C(O)c1ccc2c3c1cccc3c(=O)n1c3ccccc3nc21 | 4 | 111 | 102 | 113 | 107 | 109 | 106 | 112 | 93 | 117 | 110 | 104 | 85 | 35 | 3 | 105 | 89 | 125 | 98 | 107
COc1ccc(CNc2nc(N(CCO)CCO)nc3c2ncn3C(C)C)cc1 | 55 | 88 | 74 | 94 | 88 | 101 | 102 | 112 | 99 | 99 | 85 | 90 | 77 | 91 | 107 | 71 | 71 | 92 | 87 | 94
CCOc1cc2ncnc(Nc3cccc(Br)c3)c2cc1OCC | 33 | 89 | 81 | 104 | 100 | 108 | 108 | 97 | 82 | 104 | 144 | 100 | 92 | 79 | 28 | 49 | 18 | 126 | 85 | 94
Cc1ccc(S(=O)(=O)/C=C/C#N)cc1 | 81 | 98 | 81 | 88 | 98 | 100 | 100 | 108 | 107 | 94 | 91 | 99 | 95 | 102 | 109 | 97 | 92 | 119 | 106 | 103
